# From PubChem BioAssay (Tox21)
# Unmarked numbers belong to inactive results. Inconclusive results are not listed. Entries that show only a call come without a potency. The source made the active and inactive calls. Unless noted, calls come from the whole dose curve; as a rule, active = well fitted curve in the direction sought with a large enough effect in the repeat runs; inconclusive = weak or mixed curves; inactive = no such curve, though single readings can be large; an effect the other way counts as inactive or inconclusive.
# Tests used:
# [1] = qHTS assay to identify small molecule agonists of the hypoxia (HIF-1) signaling pathway (AID 1224846; active = well fitted activation curve with a large enough effect in the signal ratio in the repeat runs, not every such curve was filed as active; the % refers to the signal ratio)
# Outline: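 ME-180 HRE-bla reporter cells; compounds in DMSO, 17 h at 37C; read-out beta-lactamase via CCF4-AM FRET.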
# [2] = qHTS assay to identify small molecule agonists of H2AX - cell viability counter screen (AID 1224847; calls by dose curve; note: top concentration of the series differs between compounds; nearly all actives have a fitted effect of over 30% in size)
# Outline: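 Viability of CHO-K1 (wild type) cells after 3 hr compound exposure was measured by CellTiter-Glo luminescence.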
# [3] = qHTS assay to identify small molecule antagonists of the estrogen related receptor (ERR) signaling pathway from Tox21 library (AID 1224848); note: nearly all actives have a fitted effect of over 50% in size
# Outline: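 Quantitative high-throughput format: ERR reporter cells (2,000/well) pre-incubated 6 h, treated 18 h at 37 C with compounds in DMSO alongside positive and negative controls, then read by ONE-Glo luminescence.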
# [4] = qHTS assay to identify small molecule agonists of the estrogen related receptor (ERR) signaling pathway from Tox21 library (AID 1224849; calls by dose curve; note: nearly all actives have a fitted effect of over 15% in size); conditions: ERR reporter cell line, ONE-Glo luciferase, 18 h; at 92.4 µM (top of the series) unless noted
# Outline: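 Luciferase activity in ERR pathway reporter cells served as the agonist readout; exposure lasted 18 h at 37 C, with ONE-Glo detection after 30 min at room temperature.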
# [5] = qHTS RealTime-Glo MT Cell Viability Assay in HepG2 cells - 24 hour (AID 1224867); note: nearly all actives have a fitted effect of over 50% in size
# Outline: (§1)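 Cell number in HepG2 cultures estimated from NanoLuc luminescence generated by metabolic reduction of a prosubstrate by living cells. The homogeneous, nonlytic format allowed repeated reads at 0, 8, 16, 24, 32 and 40 h of compound exposure.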
# [6] = qHTS RealTime-Glo MT Cell Viability Assay in HEK293 cells - 32 hour (AID 1224868); note: nearly all actives have a fitted effect of over 50% in size; note: potency is the fitted concentration of half-maximal effect; for activity change, negative = cytotoxic: top concentration of the series differs between compounds
# Outline: (§2)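 Homogeneous bioluminescent viability format in HEK293 cells (600 cells/well). Following 5 h at 37 C/5% CO2, 23 nL compound was pintooled; the signal was measured repeatedly during 40 h incubation.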
# [7] = A CellTox Green Cytotoxicity Assay to monitor cytotoxicity in HEK293 cells - 0 hour (AID 1224869); note: nearly all actives have a fitted effect of over 50% in size
# Outline: (§3)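 Real-time, in one plate: 600 HEK293 cells/well with dead-cell DNA dye, pinned compound after 5 h, 37 C incubation over 40 h; viable cells give no appreciable fluorescence.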
# [8] = qHTS RealTime-Glo MT Cell Viability Assay in HepG2 cells - 40 hour (AID 1224870); note: nearly all actives have a fitted effect of over 50% in size
# Outline: (§4)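 HepG2 cells (600/well) mixed with RealTime-Glo MT reagent, settled 5 h at 37 C/5% CO2 before compound addition. Nonlytic NanoLuc luminescence from viable-cell prosubstrate reduction read repeatedly during 40 h treatment at 37 C.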
# [9] = A CellTox Green Cytotoxicity Assay to monitor cytotoxicity in HEK293 cells - 40 hour (AID 1224871); note: nearly all actives have a fitted effect of over 45% in size; note: potency is the fitted concentration of half-maximal effect
# Outline: as §3
# [10] = qHTS RealTime-Glo MT Cell Viability Assay in HEK293 cells - 16 hour (AID 1224872)
# Outline: as §2
# [11] = qHTS RealTime-Glo MT Cell Viability Assay in HepG2 cells - 8 hour (AID 1224873); note: nearly all actives have a fitted effect of over 55% in size
# Outline: as §4
# [12] = qHTS RealTime-Glo MT Cell Viability Assay in HEK293 cells - 40 hour (AID 1224874); conditions: RealTime-Glo luminescence; max response: active compounds read low; note: nearly all actives have a fitted effect of over 50% in size; note: potency is the fitted concentration of half-maximal effect
# Outline: (§5)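 Kinetic, non-lysing viability readout. Seed HEK293 (600/well) with reagent, incubate 5 h at 37 C/5% CO2, pin 23 nL compound in DMSO, incubate at 37 C, read luminescence at 0, 8, 16, 24, 32, 40 h.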
# [13] = A CellTox Green Cytotoxicity Assay to monitor cytotoxicity in HEK293 cells - 24 hour (AID 1224875); note: nearly all actives have a fitted effect of over 45% in size; note: potency is the fitted concentration of half-maximal effect
# Outline: as §3
# [14] = A CellTox Green Cytotoxicity Assay to monitor cytotoxicity in HepG2 cells - 16 hour (AID 1224876); note: nearly all actives have a fitted effect of over 45% in size
# Outline: (§6)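 Cytotoxicity was tracked as dead-cell DNA fluorescence in HepG2 cells treated with test compounds at 37 C; each time-point value comes from one kinetic series spanning 0, 8, 16, 24, 32 and 40 h.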
# [15] = qHTS RealTime-Glo MT Cell Viability Assay in HepG2 cells - 32 hour (AID 1224877); note: nearly all actives have a fitted effect of over 55% in size
# Outline: as §1
# [16] = A CellTox Green Cytotoxicity Assay to monitor cytotoxicity in HepG2 cells - 24 hour (AID 1224878); note: nearly all actives have a fitted effect of over 45% in size
# Outline: as §6
# [17] = A CellTox Green Cytotoxicity Assay to monitor cytotoxicity in HepG2 cells - 40 hour (AID 1224879); note: nearly all actives have a fitted effect of over 40% in size; note: potency is the fitted concentration of half-maximal effect
# Outline: as §6
# [18] = qHTS RealTime-Glo MT Cell Viability Assay in HEK293 cells - 0 hour (AID 1224880)
# Outline: as §5
# [19] = A CellTox Green Cytotoxicity Assay to monitor cytotoxicity in HEK293 cells - 32 hour (AID 1224881); note: nearly all actives have a fitted effect of over 40% in size; note: potency is the fitted concentration of half-maximal effect
# Outline: as §3
# [20] = qHTS assay to identify small molecule agonists of H2AX (AID 1224845; active = well fitted activation curve with a large enough effect in the signal ratio in the repeat runs, not every such curve was filed as active; the % refers to the signal ratio)
# Outline: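 Wild-type CHO-K1 cells, plated overnight, exposed 3hr at 37C to 15 concentrations (0.76% DMSO final). Lysed, then HTRF anti-pH2AX (S139) cryptate and anti-H2AX-d2 antibodies, 24 hr room temperature; 665/620 nm emission read.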
structure (smiles),measurement,setting,value
CCNc1cc(O)ccc1C,Potency,[1],inactive
same,Potency,[2],inactive
same,Potency,[3],inactive
same,"activity change, positive = activation",[4],-8.23%
same,Potency,[5],inactive
same,Potency,[6],inactive
same,Potency,[7],inactive
same,Potency,[8],inactive
same,Potency,[9],34.3 µM (active)
same,Potency,[10],inactive
same,Potency,[11],inactive
same,max response,[12],7.99%
same,Potency,[13],38.5 µM (active)
same,Potency,[14],inactive
same,Potency,[15],inactive
same,Potency,[16],inactive
same,Potency,[17],inactive
same,Potency,[18],inactive
same,Potency,[19],34.3 µM (active)
CC1=CC[C@H](C(C)C)C=C1,Potency,[20],inactive
same,Potency,[2],inactive
same,Potency,[6],inactive
same,Potency,[7],inactive
same,Potency,[8],inactive
same,Potency,[9],inactive
same,Potency,[10],inactive
same,Potency,[11],inactive
same,max response,[12],-3.46%
same,Potency,[13],inactive
same,Potency,[14],inactive
same,Potency,[15],inactive
same,Potency,[16],inactive
same,Potency,[17],inactive
same,Potency,[19],inactive
CC(C)(C)Cl,Potency,[20],inactive
same,Potency,[2],inactive
same,Potency,[5],inactive
same,Potency,[7],inactive
same,Potency,[8],inactive
same,Potency,[9],inactive
same,Potency,[10],inactive
same,Potency,[11],inactive
same,max response,[12],1.73%
same,Potency,[13],inactive
same,Potency,[14],inactive
same,Potency,[15],inactive
same,Potency,[16],inactive
same,Potency,[17],inactive
same,Potency,[19],inactive
O=C(O)CNCC(=O)O,activation (H2AX phosphorylation),[20],4.61% [at 14 µM]
same,"activity change, negative = cytotoxicity",[2],-1.6% [at 14 µM]
same,"activity change, negative = cytotoxicity",[5],0.0678% [at 6.97 µM]
same,cytotoxicity,[7],-0.535% [at 6.97 µM]
same,"activity change, negative = cytotoxic",[8],1.89% [at 6.97 µM]
same,cytotoxicity increase,[9],3.68% [at 6.97 µM]
same,"activity change, negative = cytotoxicity",[10],-7.32% [at 6.97 µM]
same,"viability change, negative = cytotoxic",[11],0.198% [at 6.97 µM]
same,max response,[12],-8.46%
same,activity change,[13],"3.54% [at 6.97 µM, active compounds read high]"
same,cytotoxicity increase,[14],-9.02% [at 6.97 µM]
same,"activity change, negative = cytotoxic",[15],0.774% [at 6.97 µM]
same,cytotoxicity increase,[17],-10.4% [at 6.97 µM]
same,cytotoxicity increase,[19],4.03% [at 6.97 µM]
CCCCCCCN,Potency,[20],inactive
same,Potency,[2],inactive
same,Potency,[6],inactive
same,Potency,[7],inactive
same,Potency,[8],inactive
same,Potency,[9],inactive
same,Potency,[10],inactive
same,Potency,[11],inactive
same,max response,[12],-2.68%
same,Potency,[13],inactive
same,Potency,[14],inactive
same,Potency,[15],inactive
same,Potency,[16],inactive
same,Potency,[17],inactive
same,Potency,[18],inactive
same,Potency,[19],inactive
O=C(O)c1ccc(S(=O)(=O)O)cc1C(=O)O,Potency,[1],inactive
same,Potency,[2],inactive
same,Potency,[3],inactive
same,"activity change, positive = activation",[4],-2.89%
same,Potency,[5],inactive
same,Potency,[7],inactive
same,Potency,[8],inactive
same,Potency,[9],inactive
same,Potency,[11],inactive
same,Potency,[13],inactive
same,Potency,[15],inactive
same,Potency,[16],inactive
same,Potency,[17],inactive
same,Potency,[19],inactive
CCOc1ccc(O)cc1,Potency,[1],inactive
same,Potency,[2],inactive
same,Potency,[5],inactive
same,Potency,[7],inactive
same,Potency,[8],inactive
same,Potency,[9],inactive
same,Potency,[12],11 µM (active)
same,Potency,[13],inactive
same,Potency,[14],inactive
same,Potency,[15],inactive
same,Potency,[16],inactive
same,Potency,[17],inactive
same,Potency,[18],inactive
same,Potency,[19],inactive
CN(C)c1ccc(/C=C/c2ccc([N+](=O)[O-])cc2)cc1,activation,[1],-1.48% [at 7.01 µM]
same,"activity change, negative = cytotoxicity",[2],-2.45% [at 14 µM]
same,"activity change, negative = cytotoxicity",[5],-7.57% [at 6.97 µM]
same,"activity change, negative = cytotoxic",[8],-1.99% [at 6.97 µM]
same,"viability change, negative = cytotoxic",[11],-4.05% [at 6.97 µM]
same,max response,[12],-4.38%
same,cytotoxicity increase,[14],19.5% [at 6.97 µM]
same,"activity change, negative = cytotoxic",[15],-4.75% [at 6.97 µM]
same,cytotoxicity,[16],17.5% [at 6.97 µM]
same,cytotoxicity increase,[17],16.3% [at 6.97 µM]
same,"activity change, negative = cytotoxicity",[18],-5.79% [at 6.97 µM]
same,cytotoxicity increase,[19],15.1% [at 6.97 µM]
COS(=O)(=O)C(F)(F)F,Potency,[1],inactive
same,Potency,[2],inactive
same,Potency,[5],inactive
same,Potency,[6],inactive
same,Potency,[7],inactive
same,Potency,[8],inactive
same,Potency,[9],inactive
same,Potency,[10],inactive
same,Potency,[11],inactive
same,max response,[12],11.7%
same,Potency,[13],inactive
same,Potency,[15],inactive
same,Potency,[16],inactive
same,Potency,[17],inactive
same,Potency,[18],inactive
same,Potency,[19],inactive
CN(C)c1ccc(CCO)cc1,Potency,[1],inactive
same,Potency,[2],inactive
same,Potency,[5],inactive
same,Potency,[6],30.7 µM (active)
same,Potency,[7],inactive
same,Potency,[8],inactive
same,Potency,[9],inactive
same,Potency,[11],inactive
same,Potency,[12],34.5 µM (active)
same,Potency,[13],inactive
same,Potency,[14],inactive
same,Potency,[16],inactive
same,Potency,[17],inactive
same,Potency,[18],inactive
same,Potency,[19],inactive
N=c1ccn2c(n1)O[C@H]1[C@H](O)[C@@H](CO)O[C@H]12,Potency,[1],inactive
same,Potency,[3],inactive
same,"activity change, positive = activation",[4],-6.33%
same,Potency,[5],inactive
same,Potency,[6],inactive
same,Potency,[7],inactive
same,Potency,[8],inactive
same,Potency,[9],inactive
same,Potency,[11],inactive
same,max response,[12],22.1%
same,Potency,[13],inactive
same,Potency,[15],inactive
same,Potency,[17],54.9 µM (active)
Nc1c(CC(=O)O)cccc1C(=O)c1ccc(Br)cc1,Potency,[1],inactive
same,Potency,[2],inactive
same,Potency,[5],inactive
same,Potency,[7],inactive
same,Potency,[8],inactive
same,Potency,[9],inactive
same,Potency,[10],inactive
same,max response,[12],13%
same,Potency,[13],inactive
same,Potency,[15],inactive
same,Potency,[16],inactive
same,Potency,[17],inactive
same,Potency,[18],inactive
same,Potency,[19],inactive
COc1ccc(C(=O)c2ccc(OC)cc2O)c(O)c1,Potency,[1],inactive
same,Potency,[3],inactive
same,"activity change, positive = activation",[4],-2.18% (active)
same,Potency,[5],inactive
same,Potency,[6],27.7 µM (active)
same,Potency,[7],inactive
same,Potency,[8],inactive
same,Potency,[11],inactive
same,Potency,[12],24.7 µM (active)
same,Potency,[14],inactive
same,Potency,[15],inactive
same,Potency,[16],inactive
same,Potency,[17],15.6 µM (active)
same,Potency,[18],inactive
CC1=CCCC(C)(C)C12CCC(C)O2 (configuration not stated),Potency,[1],inactive
same,Potency,[2],inactive
same,Potency,[5],inactive
same,Potency,[6],inactive
same,Potency,[7],inactive
same,Potency,[8],inactive
same,Potency,[9],inactive
same,Potency,[11],inactive
same,max response,[12],-12.5%
same,Potency,[13],inactive
same,Potency,[14],inactive
same,Potency,[15],inactive
same,Potency,[16],inactive
same,Potency,[17],inactive
same,Potency,[18],inactive
same,Potency,[19],inactive
